Assay results reported in PubChem BioAssay (NCI).
Values joined by “and” are separate entries in the source; they are usually repeats but may differ in a detail not shown here. Equal values may be shown once. Compounds without any hit were thinned out: in the full panel of roughly 83,000, 20% have a hit.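 Testing used 96-well plates and a 48-hour single-concentration exposure. Example: -40 means 40% of the starting cells died.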 Active and inactive are the calls of the source. How the source made its calls: active means growth percent below 10; inactive means the rest.

Legend:
Test in all cases: NCI-60 one-dose screen, 48 h (100 = growth as untreated, 0 = no growth, -100 = all killed)
Settings in all cases: 10 µM unless noted
T-47D breast = tested on: T-47D breast
BT-549 breast = tested on: BT-549 breast
MDA-MB-435 melanoma = tested on: MDA-MB-435 melanoma
MCF7 breast = tested on: MCF7 breast
HCT-116 colon = tested on: HCT-116 colon
HCC-2998 colon = tested on: HCC-2998 colon
KM12 colon = tested on: KM12 colon
SW-620 colon = tested on: SW-620 colon

Compound | growth (T-47D breast) | growth (BT-549 breast) | growth (MDA-MB-435 melanoma) | growth (MCF7 breast) | growth (HCT-116 colon) | growth (HCC-2998 colon) | growth (KM12 colon) | growth (SW-620 colon)
N=C1N=C(N)CS1 | 108% (inactive) | 120% (inactive) | 106% (inactive) | 96.8% (inactive) | 107% (inactive) | 110% (inactive) | 107% (inactive) | 
Clc1nc(Oc2ccccc2)nc(-c2cn(-c3ccccc3)c3ccccc23)n1 | 89.8% (inactive) |  | 38.2% (inactive) | 88.5% (inactive) | 58.5% (inactive) | 74.4% (inactive) | 89.6% (inactive) | 12.4% (inactive)
CC(C)Oc1ccc2cc(-c3nn(CC4CCNCC4)c4ncnc(N)c34)ccc2c1 | 77.8% (inactive) and -8.43% (active) |  | 92.1% (inactive) and -86.6% (active) | 83.6% (inactive) and 15.2% (inactive) | 50.4% (inactive) and 9.14% (active) | 77.7% (inactive) and -13.5% (active) | 86.4% (inactive) and 22.4% (inactive) | 91.7% (inactive) and 1.44% (active)
C1CCCCNCCC1 | 101% (inactive) | 114% (inactive) | 94.6% (inactive) | 101% (inactive) | 107% (inactive) | 112% (inactive) | 115% (inactive) | 
COc1cc(/C=N/Nc2nc3c([nH]2)c(=O)n(C)c(=O)n3C)ccc1O | 93% (inactive) and 102% (inactive) | 103% (inactive) and 112% (inactive) | 104% (inactive) and 116% (inactive) |  | 100% (inactive) and 108% (inactive) | 102% (inactive) and 124% (inactive) | 67.6% (inactive) and 79.4% (inactive) | 
O=C(c1ccc(Cl)cc1)C(NCCO)c1ccc(Cl)cc1 (stereo not drawn) | 85.4% (inactive) | 104% (inactive) and 94.6% (inactive) | 97.9% (inactive) and 108% (inactive) | 103% (inactive) and 97.3% (inactive) | 102% (inactive) and 99.4% (inactive) | 101% (inactive) | 105% (inactive) and 101% (inactive) | 
N#CC(C#N)=C/C=C/c1cccc([N+](=O)[O-])c1 | 39.1% (inactive) and 17% (inactive) |  | 6.2% (active) and -53.1% (active) | 32.4% (inactive) and 18% (inactive) | -64.6% (active) and -91.7% (active) | -79.1% (active) and -79.8% (active) | 8.85% (active) and -76.4% (active) | 2.75% (active) and -71.6% (active)
CCOC(=O)Nc1ccc2c(c1)/C(=N\NC(N)=S)c1ccccc1-2 | 26.4% (inactive) and 31.3% (inactive) | 41.6% (inactive) and 82.6% (inactive) | 57.3% (inactive) and 59.9% (inactive) | 63% (inactive) and 70.6% (inactive) | 53.5% (inactive) and 71.4% (inactive) | 60.9% (inactive) and 68.9% (inactive) | 40.4% (inactive) and 54.2% (inactive) | 
Cc1nn(-c2ccc(Cl)cc2)c2ncnc(N/N=C/c3ccccc3O)c12 | 13.3% (inactive) and 23.8% (inactive) |  | 27.3% (inactive) and 23.7% (inactive) | 8.28% (active) and 12.1% (inactive) | 26.7% (inactive) and 21.6% (inactive) | 31% (inactive) and 39.7% (inactive) | 28.4% (inactive) and 22.2% (inactive) | 35.1% (inactive) and 31.5% (inactive)
CN(C)c1ccc(/C=C(\C#N)c2ccccc2)cc1 | 39.5% (inactive) and 36.1% (inactive) and 29.8% (inactive) | 51.3% (inactive) and 52.8% (inactive) and 49.5% (inactive) | -44.1% (active) and -7.42% (active) and -26.3% (active) | 23.6% (inactive) and 24.5% (inactive) and 33% (inactive) | 17.4% (inactive) and 27.1% (inactive) and 19.8% (inactive) | -28.9% (active) and 68.2% (inactive) and 47.7% (inactive) | 13% (inactive) and 38.8% (inactive) and 28.7% (inactive) | 
CCOC(=O)c1c(C)oc(C)c(C(=O)OCC)c1=O | 99.1% (inactive) and 87.7% (inactive) |  | 111% (inactive) and 108% (inactive) | 97.7% (inactive) and 97.4% (inactive) | 97% (inactive) and 97.3% (inactive) | 102% (inactive) | 114% (inactive) and 117% (inactive) | 104% (inactive) and 98.3% (inactive)
Oc1c(Cl)cc(Cl)cc1Sc1cc(Cl)cc(Cl)c1O | 77.4% (inactive) and 52.2% (inactive) and 80.7% (inactive) |  | 51% (inactive) and 26.6% (inactive) and 92.5% (inactive) | 73.1% (inactive) and 5.37% (active) and 69.8% (inactive) | 18.7% (inactive) and 11.8% (inactive) and 76.7% (inactive) | 50% (inactive) and 23.1% (inactive) and 86% (inactive) | 46.7% (inactive) and 21% (inactive) and 80.2% (inactive) | 15.7% (inactive) and 26.6% (inactive) and 83% (inactive)
CN1CCN(Cc2occc(=O)c2O)CCN(C)CCN(Cc2occc(=O)c2O)CC1 | 93.8% (inactive) and 77.4% (inactive) | 97.1% (inactive) and 84% (inactive) | 108% (inactive) and 47.3% (inactive) | 91.6% (inactive) and 24.9% (inactive) | 100% (inactive) and 10.6% (inactive) | 112% (inactive) and 47.5% (inactive) | 109% (inactive) and 28.9% (inactive) | 
O=[N+]([O-])c1ccccc1N(S(=O)(=O)c1ccccc1)S(=O)(=O)c1ccccc1 | 105% (inactive) and 92.7% (inactive) | 106% (inactive) | 100% (inactive) and 98.1% (inactive) | 127% (inactive) | 110% (inactive) and 91.4% (inactive) |  | 96.1% (inactive) and 92% (inactive) | 
CCN(CC)CCOc1ccc2c(c1)C(=O)c1cc(OCCN(CC)CC)ccc1-2 | 111% (inactive) and 131% (inactive) | 96% (inactive) and 76.3% (inactive) | 73.4% (inactive) and 67% (inactive) |  | 44.2% (inactive) and 13.2% (inactive) | 77.9% (inactive) and 56.5% (inactive) | 54.8% (inactive) and 40.4% (inactive) | 
Cc1cc(N=Nc2ccc(C)c(N=Nc3cc(C)c(N)cc3N)c2)c(N)cc1N | 77.5% (inactive) and 82.6% (inactive) | 94.2% (inactive) | 100% (inactive) and 12% (inactive) | 66.9% (inactive) and 19.4% (inactive) | 84.3% (inactive) and 58.3% (inactive) | 105% (inactive) and 91% (inactive) | 90.6% (inactive) and 39.6% (inactive) | 
CN1CCN(CCC=C2c3ccccc3Sc3ccc(S(=O)(=O)N(C)C)cc32)CC1 | 77.4% (inactive) |  | 12.8% (inactive) and 6.78% (active) | 41.2% (inactive) and 71.9% (inactive) | 39.5% (inactive) and 45.1% (inactive) | 13.9% (inactive) and 14.4% (inactive) | 68.7% (inactive) and 73.4% (inactive) | 76.9% (inactive) and 74.2% (inactive)
COc1ccc(NC(=S)Nc2ccccn2)cc1 | 101% (inactive) | 105% (inactive) | 98.7% (inactive) | 95.1% (inactive) | 95.4% (inactive) |  | 91% (inactive) | 
O=C(CCc1ccc(O)cc1)N/N=C/c1cc(Br)ccc1O | 33.3% (inactive) | 52.4% (inactive) | 55.8% (inactive) | 38.9% (inactive) | 46.7% (inactive) | 50.1% (inactive) | 28.1% (inactive) | 
Oc1nc(NCCc2ccccc2)sc1/C=C1\C=Nc2ncccc21 | -1.34% (active) and 2.6% (active) | 5.29% (active) and -7.9% (active) | 18.5% (inactive) and 21% (inactive) | 2% (active) and 4% (active) | 5.84% (active) and 9.69% (active) | 66.2% (inactive) and 53.9% (inactive) | 9.25% (active) and 13.1% (inactive) | 
CC(C)(O)Cn1cc(-c2ccc3nc(OC4CC4)ccc3c2)c2c(N)ncnc21 | 47.6% (inactive) and 5.84% (active) |  | 93.7% (inactive) and 61% (inactive) | 69.6% (inactive) and 39.6% (inactive) | 70.3% (inactive) and 52.4% (inactive) | 99.7% (inactive) and 89.4% (inactive) | 84.1% (inactive) and 56.8% (inactive) | 97.4% (inactive) and 63.8% (inactive)
